The nature of test [1]: qHTS RealTime-Glo MT Cell Viability Assay in HEK293 cells - 40 hour (AID 1224874). Further: nearly all actives have a fitted effect of over 50% in size. The settings on record: RealTime-Glo luminescence; max response: stronger effect = lower value. In short, it runs like this: (§1)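 Luminescence readout at each listed time point; HEK293, 600 cells/well, RealTime-Glo MT reagent added with cells; compounds pinned (23 nL in DMSO) after 5 h at 37 C; continuous culture at 37 C.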
A general note: In qHTS, concentration-response curves come from the screen itself.

Test [2] can be described thus: A CellTox Green Cytotoxicity Assay to monitor cytotoxicity in HepG2 cells - 16 hour (AID 1224876). Further: nearly all actives have a fitted effect of over 45% in size. Further: potency means the concentration at half of the fitted maximal effect. In short, it runs like this:
(§2)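 HepG2, 600 cells/well premixed w/ CellTox Green; 5 h settle, 37 C/5% CO2; pintool cpd add (DMSO); 37 C, 40 h; fluorescence read at 0, 8, 16, 24, 32, 40 h.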

Test [3] can be described thus: qHTS RealTime-Glo MT Cell Viability Assay in HepG2 cells - 32 hour (AID 1224877). Further: nearly all actives have a fitted effect of over 55% in size. The gist of the method: (§3)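 Real-time, nonlytic viability: 600 HepG2 cells/well mixed with NanoLuc enzyme plus prosubstrate; 5 h settle, compound (DMSO) added by pintool; luminescence monitored over 40 h at 37 C.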
Test [4] is described as follows: A CellTox Green Cytotoxicity Assay to monitor cytotoxicity in HepG2 cells - 24 hour (AID 1224878). Further: nearly all actives have a fitted effect of over 45% in size. Further: potency means the concentration at half of the fitted maximal effect. In short, it runs like this: as §2
Test [5] in a line: A CellTox Green Cytotoxicity Assay to monitor cytotoxicity in HepG2 cells - 40 hour (AID 1224879). Further: nearly all actives have a fitted effect of over 40% in size. Further: potency means the concentration at half of the fitted maximal effect. The gist of the method:
as §2

Test [6] is described as follows: qHTS RealTime-Glo MT Cell Viability Assay in HEK293 cells - 0 hour (AID 1224880). Further: top concentration of the series differs between compounds; nearly all actives have a fitted effect of over 45% in size. The gist of the method: as §1
Test [7] in a line: A CellTox Green Cytotoxicity Assay to monitor cytotoxicity in HEK293 cells - 32 hour (AID 1224881). Further: nearly all actives have a fitted effect of over 40% in size. Further: potency means the concentration at half of the fitted maximal effect. In short, it runs like this: (§4)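 Read-out: fluorescence of a cell-impermeant cyanine dye staining DNA of dead cells, proportional to cytotoxicity. HEK293, 600 cells/well with reagent, compound (23 nL DMSO) added after 5 h; reads at 0, 8, 16, 24, 32, 40 h.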
Test [8] in a line: A CellTox Green Cytotoxicity Assay to monitor cytotoxicity in HepG2 cells - 0 hour (AID 1224882). Further: nearly all actives have a fitted effect of over 35% in size. Further: potency means the concentration at half of the fitted maximal effect. The gist of the method: as §2
Test [9] is described as follows: A CellTox Green Cytotoxicity Assay to monitor cytotoxicity in HepG2 cells - 32 hour (AID 1224883). Further: nearly all actives have a fitted effect of over 50% in size. Further: potency means the concentration at half of the fitted maximal effect. In short, it runs like this:
as §2

Test [10] in a line: A CellTox Green Cytotoxicity Assay to monitor cytotoxicity in HEK293 cells - 8 hour (AID 1224884). Further: nearly all actives have a fitted effect of over 35% in size. Further: potency means the concentration at half of the fitted maximal effect. The gist of the method:
as §4

A short description of test [11]: qHTS RealTime-Glo MT Cell Viability Assay in HepG2 cells - 16 hour (AID 1224885). Further: nearly all actives have a fitted effect of over 50% in size. In short, it runs like this:
as §3

Test [12] is described as follows: qHTS RealTime-Glo MT Cell Viability Assay in HEK293 cells - 24 hour (AID 1224886). Further: top concentration of the series differs between compounds; nearly all actives have a fitted effect of over 50% in size. In short, it runs like this: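 Cells + reagent dispensed (600 cells/well, HEK293) → 5 h at 37 C/5% CO2 → 23 nL compound in DMSO pinned → 40 h at 37 C → luminescence read at 0, 8, 16, 24, 32, 40 h.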
Test [13] is described as follows: qHTS RealTime-Glo MT Cell Viability Assay in HEK293 cells - 8 hour (AID 1224887). In short, it runs like this:
as §1

Test [14] can be described thus: qHTS RealTime-Glo MT Cell Viability Assay in HepG2 cells - 0 hour (AID 1224889). Further: nearly all actives have a fitted effect of over 50% in size. In short, it runs like this:
as §3

Test [15] is described as follows: A CellTox Green Cytotoxicity Assay to monitor cytotoxicity in HepG2 cells - 8 hour (AID 1224890). Further: nearly all actives have a fitted effect of over 45% in size. Further: potency means the concentration at half of the fitted maximal effect. The gist of the method:
as §2

Test [16] can be described thus: qHTS assay to identify small molecule antagonists of the estrogen receptor alpha (ER-alpha) signaling pathway using the BG1 cell line in the presence of 0.1 nM 17-beta-estradiol - cell viability counter screen (AID 1259241). Further: nearly all actives have a fitted effect of over 40% in size. The gist of the method:
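VM7Luc4E2, 4,000 cells/well, phenol red-free medium + 10% charcoal-stripped FBS; 24 hr plating; cpd + 0.1 nM E2 final, 22 hr 37C/5% CO2; CellTiter-Fluor 30 min, fluorescence.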

Test [17] can be described thus: qHTS assay to identify small molecule antagonists of the androgen receptor (AR) signaling pathway using the MDA cell line in the presence of 0.5 nM R1881 - cell viability counter screen (AID 1259242). Further: nearly all actives have a fitted effect of over 45% in size. The gist of the method:
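Live-cell protease fluorescence, CellTiter-Fluor, 30 min at 37C. Cells: MDA-kb2, 3,000/well, preincubated 5 hr. Compounds plus 0.5 nM R1881 final, 16 hr, 37C, 0% CO2.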

A short description of test [18]: A CellTox Green Cytotoxicity Assay to monitor cytotoxicity in HEK293 cells - 24 hour (AID 1224875). The gist of the method:
as §4

Test [19] is described as follows: A CellTox Green Cytotoxicity Assay to monitor cytotoxicity in HEK293 cells - 16 hour (AID 1224888). Further: nearly all actives have a fitted effect of over 35% in size. In short, it runs like this: as §4
In test [20] the target is Androgen receptor (Homo sapiens) (UniProt P10275). In words: qHTS assay to identify small molecule antagonists of the androgen receptor (AR) signaling pathway using the MDA cell line in the presence of 0.5 nM R1881 (AID 1259243). Further: nearly all actives have a fitted effect of over 50% in size. In short, it runs like this:
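MDA-kb2, MMTV-luc (AR/GR elements); 3,000 cells/well; cpd + 0.5 nM R1881 final; 16 hr 37C, 0% CO2; ONE-Glo 30 min RT; luminescence.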

Values joined by “and” are separate entries in the source; they are usually repeats but may differ in a detail not shown here. Equal entries are not always repeated. Records with an inconclusive call do not appear. More than one record can exist for a structure, and the calls need not agree. Active and inactive are the calls of the source. The call rests on the fitted dose curve; in most records, active means well fitted curve in the direction sought with a large enough effect in the repeat runs; inconclusive means weak or mixed curves; inactive means no such curve, though single readings can be large; an effect the other way counts as inactive or inconclusive.
On the % scale 0 is the no-effect control and ±100 the full control effect.

Sequence of Androgen receptor (Homo sapiens) (P10275 whole entry, looked up): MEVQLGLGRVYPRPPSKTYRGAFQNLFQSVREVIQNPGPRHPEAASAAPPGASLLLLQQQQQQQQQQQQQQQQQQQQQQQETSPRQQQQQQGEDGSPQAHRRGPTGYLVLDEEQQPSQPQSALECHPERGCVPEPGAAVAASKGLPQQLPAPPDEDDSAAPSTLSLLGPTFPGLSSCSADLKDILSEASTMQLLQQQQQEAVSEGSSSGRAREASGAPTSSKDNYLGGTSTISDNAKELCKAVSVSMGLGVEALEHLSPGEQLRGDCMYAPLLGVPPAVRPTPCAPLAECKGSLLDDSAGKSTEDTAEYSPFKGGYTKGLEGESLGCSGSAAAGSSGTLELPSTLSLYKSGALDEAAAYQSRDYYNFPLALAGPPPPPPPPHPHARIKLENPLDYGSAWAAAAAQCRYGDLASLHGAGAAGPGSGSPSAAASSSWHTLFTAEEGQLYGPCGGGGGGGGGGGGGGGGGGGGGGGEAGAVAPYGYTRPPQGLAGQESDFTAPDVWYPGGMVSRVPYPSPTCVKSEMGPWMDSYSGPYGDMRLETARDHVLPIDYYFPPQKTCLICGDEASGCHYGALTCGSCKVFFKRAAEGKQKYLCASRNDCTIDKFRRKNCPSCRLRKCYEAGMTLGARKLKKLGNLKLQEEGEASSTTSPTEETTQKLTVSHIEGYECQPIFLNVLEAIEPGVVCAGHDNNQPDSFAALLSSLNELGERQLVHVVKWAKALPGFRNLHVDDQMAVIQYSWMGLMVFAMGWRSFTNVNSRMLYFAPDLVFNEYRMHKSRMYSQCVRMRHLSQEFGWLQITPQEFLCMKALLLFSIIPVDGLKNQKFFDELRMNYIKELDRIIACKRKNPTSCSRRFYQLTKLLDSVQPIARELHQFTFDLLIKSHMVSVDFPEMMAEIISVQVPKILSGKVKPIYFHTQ

Take `C=CCO`: the max response in [1] is 4.57% (inactive) and 0.311% (inactive). In addition, the Potency result in test [2] is “inactive and 24.5 µM (active)”; in [4], “inactive and 24.5 µM (active)”; in test [5] it was “inactive and 24.5 µM (active)”; in test [7] it was “inactive and 38.9 µM (active)”; in test [8], “inactive and 38.9 µM (active)”; in [9], “inactive and 24.5 µM (active)”. The Potency entry in test [10] was “inactive and 27.5 µM (active)”; in test [15], “inactive and 27.5 µM (active)”. The outcome in [3], in test [6], in [11], in test [13], in test [14] and in [17] was inactive. In addition, the Potency result in test [12] and in test [16] was “inactive” throughout.

Regarding `CCC(C)(CC)c1cc(NC(=O)c2c(OC)cccc2OC)on1`, the Potency result in test [18], in [2], in test [4], in [5], in [7] and in test [8] was “inactive” in each case. Moreover, the Potency entry in test [9], in [10], in [12], in [19], in [15] and in test [16] was “inactive” each time. In addition, the result in test [3], in [6], in [11], in test [13], in [14] and in [17] was inactive.

For the compound `C#CC(C)(C)NC(=O)c1cc(Cl)cc(Cl)c1`, the max response in test [1] was -9.66% (inactive). Moreover, the Potency entry in test [18], in test [4], in test [7], in [8], in [9] and in [10] was “inactive” each time. Moreover, the Potency result in test [12], in test [19], in test [15] and in test [16] was “inactive” in each case. For the same compound, the compound was called inactive in test [3], in test [6], in [11], in test [13], in test [14] and in test [17].

As for `O=c1ccc(=O)[nH][nH]1`, the max response in [1] is -2.89% (inactive) and -0.4% (inactive). For the same compound, the Potency result in test [18], in test [4], in [7], in test [8], in test [10] and in test [12] was “inactive” in each case. Further, the Potency entry in [15], in test [16] and in test [20] was “inactive” in each case. For the same compound, the compound was called inactive in [3], in [6], in test [11], in [13], in test [14] and in [17]. Also, the Potency result was “inactive and 130 nM (active)” in test [5]; “inactive and 130 nM (active)” in [9].

As to `CCCCCCCCCCCC#N`, the max response in test [1] is -12% (inactive) and 12.1% (inactive). For the same compound, the Potency result was “inactive and 45.2 µM (active)” in test [2]; “inactive and 45.2 µM (active)” in [4]; “inactive and 50.7 µM (active)” in test [5]; “inactive and 40.3 µM (active)” in [7]; “inactive and 45.2 µM (active)” in test [8]; “inactive and 45.2 µM (active)” in [9]. Besides, the Potency result in test [10] was “inactive and 45.2 µM (active)”; in test [15], “inactive and 40.3 µM (active)”. Further, the result in test [3], in test [6], in [11], in [13], in [14] and in [17] was inactive. The Potency result in [12] and in test [16] was “inactive” each time.

For `CC(C)C#N`, the max response in [1] is 8.8% (inactive) and 1.31% (inactive). Further, the Potency entry in test [18], in test [4], in test [7], in [8], in [9] and in [10] was “inactive” throughout. Further, the Potency entry in [12], in [15] and in [16] was “inactive” throughout. Moreover, the call in [3], in test [6], in test [11], in test [13], in test [14] and in test [17] was inactive.

As to `CN(C)CCO`, the max response in test [1] is -6.53% (inactive) and -6.4% (inactive). The Potency result in test [18], in test [4], in test [7], in test [8], in test [9] and in test [10] was “inactive” throughout. In addition, the Potency entry in test [12], in test [19], in test [15] and in test [16] was “inactive” throughout. Also, the compound was classed as inactive in test [3], in [6], in test [11], in [13], in [14] and in test [17].

The record behind these values is PubChem BioAssay (Tox21).
